Among all 310,000 compounds or so, about 17,000 (5.5%) were called active. Inconclusive results (about 11%) are left out. The call rests on the fitted dose curve; in most records, active means well fitted inhibition curve with a large enough effect; inconclusive means small, poorly fitted or top-dose-only effect, or effect the other way; inactive means no such curve, though single readings can be large or run the other way. What follows is part of a selection rich in actives, with near analogues and random picks from the rest. Entries that show only a call come without a potency.
The compounds below were run against Nuclear receptor ROR-gamma (Mus musculus) (UniProt P51450) (assay: qHTS for inhibitors of ROR gamma transcriptional activity). Conditions: Drosophila S2 Gal4-RORgamma UAS-luciferase reporter, 20 h; series mostly up to 53.6 µM.
Nuclear receptor ROR-gamma (Mus musculus), sequence (P51450 whole entry, looked up, the tested form may be a part): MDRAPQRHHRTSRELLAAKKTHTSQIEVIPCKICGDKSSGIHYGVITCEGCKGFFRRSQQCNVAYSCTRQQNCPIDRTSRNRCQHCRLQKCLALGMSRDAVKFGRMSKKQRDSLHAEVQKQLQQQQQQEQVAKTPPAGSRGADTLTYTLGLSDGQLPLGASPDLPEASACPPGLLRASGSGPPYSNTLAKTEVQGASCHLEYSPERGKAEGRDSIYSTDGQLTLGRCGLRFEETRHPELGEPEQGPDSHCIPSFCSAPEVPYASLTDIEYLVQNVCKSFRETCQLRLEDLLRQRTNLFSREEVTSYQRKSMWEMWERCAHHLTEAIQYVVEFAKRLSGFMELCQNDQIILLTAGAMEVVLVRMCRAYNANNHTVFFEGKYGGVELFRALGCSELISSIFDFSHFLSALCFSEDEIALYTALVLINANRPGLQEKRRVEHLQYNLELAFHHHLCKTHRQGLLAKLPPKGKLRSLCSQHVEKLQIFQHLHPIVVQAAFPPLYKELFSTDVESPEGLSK
Description: NIH Molecular Libraries Probe Production Network [MLPCN] NIH Chemical Genomics Center [NCGC] MLPCN Grant: R03 DA026211-01 Assay Provider: Dan Littman, New York University Assay Overview: The retinoic acid-related orphan receptor (ROR) gamma is a transcription factor that has a central role in the differentiation of Th17 cells, a subset of T helper cells that secrete the inflammatory cytokines IL-17, IL-17F, and IL-22. Th17 cells have been implicated in graft versus host disease, autoimmune disease and asthma. ROR gamma is induced in naive T helper cells in the presence of TGF-beta combined with IL-6, IL-21, or IL-23, and thereafter directs the expression of the Th17 lineage cytokines. To study the mechanism of action of ROR gamma, an insect cell-based assay was screened. This Drosophila Schneider cell line was stably transfected with two vectors: a gene expressing a fusion of the Gal4 DNA binding domain and ROR gamma transactivation domain under the control of the metallothionine promoter and a Photinus luciferase reporter regulated by the Gal4 binding site enhancer, UAS. […] Small molecule inhibitors of ROR gamma activity are detected by a decrease in luciferase reporter activity.
Assay Protocol Summary: For screening, 600 cells in 4 uL/well were dispensed into white solid 1536-well plates (Grenier) using a solenoid-based dispenser. Following transfer of 23 nL compound or DMSO vehicle by a pin tool, the plates were incubated 1 hr at ambient temperature, and 1 uL/well copper sulfate (700 uM final concentration) was added. The plates were centrifuged 15 s at 1000 RPM and incubated 20 hr at ambient temperature. After addition of 1.5 uL Photinus luciferase detection reagent, the plates were incubated 10 min at ambient temperature and then read by an ViewLux (Perkin Elmer) to detect luminescence. Keywords: NIH Roadmap, MLPCN, MLI, MLSMR, qHTS, NCGC, qHTS, nuclear hormone receptor, retinoic acid-related orphan receptor, ROR gamma
In the case of COc1cccc(CN(C)CC(O)COC(c2ccccc2)c2ccccc2C)c1 (configuration not stated), the Potency is reported as “inactive”. For Cc1c(C)c2c(OCC(=O)NCCCO)cc3c(c2oc1=O)CCC(C)(C)O3, the Potency was “inactive”. In the case of COC(=O)c1ccc2c(=O)n(CC3CCCO3)c(=S)[nH]c2c1 (configuration not stated), the Potency is reported as 2.82 µM (active). For Cc1nn(-c2ccccc2)c(Cl)c1/C=C/C(=O)c1ccc(O)cc1, the Potency was “inactive”. With COc1cccc(CNC(=O)c2n[nH]c3ccccc23)c1 the Potency was “inactive”. CC(C)OCCCNC(=O)c1cc(Sc2ccc(F)cc2)nc2ccccc12 was tested, and the Potency was “inactive”. For O=C(CN1C(=O)COc2ccc(Cl)cc21)Nc1ccc(N2CCOCC2)cc1, the Potency was “inactive”. For CCC(C)NC(=O)c1c(N)n(/N=C/c2cccs2)c2nc3ccccc3nc12 (configuration not stated), the Potency was 10 µM (active). CCOC(=O)c1c(NC(=O)c2ccc(Br)o2)sc2c1CCCC2 was tested, and the Potency was “inactive”. For CCC1(C)Cc2c(sc3nc(SC)nc(N)c23)CO1 (configuration not stated), the Potency was “inactive”. In the case of Oc1c(Br)cccc1/C=N/Nc1c(F)c(F)c(F)c(F)c1F, the Potency is reported as “inactive”. For CCCCOC(=O)c1[nH]c(C)c(C(=O)OC)c1C, the Potency was “inactive”. With Nc1nc(-c2ccccc2)cc(-c2ccccc2)n1 the Potency was “inactive”. In the case of c1ccc(-c2cc(-c3ccccc3)[nH]n2)cc1, the Potency is reported as “inactive”. With COc1cccc(S(=O)(=O)NCc2ccc(C(=O)NCc3ccccn3)cc2)c1 the Potency was “inactive”. For COc1ccc(C)cc1NC(=O)CNCc1cccs1, the Potency was “inactive”. COc1ccc(NC(=O)CCC(=O)Nc2cc(OC)c(NC(=O)c3ccco3)cc2OC)c(OC)c1 was tested, and the Potency was “inactive”. In the case of COc1cccc(NC(=S)NC(=O)c2c(Cl)c(C)nn2C)c1, the Potency is reported as 3.55 µM (active). In the case of N#Cc1ccccc1S(=O)(=O)N1CCN(C(=O)c2cc(-c3ccccc3)nn2-c2ccccc2)CC1, the Potency is reported as “inactive”. In the case of COc1ccc2c(CC(=O)N3CCc4cc(OC)c(OC)cc4C3)coc2c1, the Potency is reported as “inactive”. In the case of N#C/C(C(=O)N1CCOCC1)=C1/SC(Cc2ccc(F)cc2)C(=O)N1c1ccccc1 (configuration not stated), the Potency is reported as “inactive”. In the case of CNC(=O)c1[nH]cnc1C(=O)N[C@@H](CC(C)C)C(=O)OCc1ccccc1, the Potency is reported as 10 µM (active). With COc1ccc(NC(=O)CSc2nncc(=O)n2N)cc1OC the Potency was “inactive”. For COc1cccc(NC(=O)[C@H](Cc2c[nH]c3ccccc23)NC(=O)[C@@H]2Cc3ccccc3CN2)c1, the Potency was “inactive”. With Cc1cc(C)c2[nH]c(=O)c(CN(Cc3ccccc3)C(=S)NCCCN(C)C)cc2c1 the Potency was “inactive”. With Cn1c(=O)n(C)c2cc(C(=O)Nc3ccc(Br)cc3)ccc21 the Potency was “inactive”. In the case of CC(C)CC(=O)N1CCN(Cc2cccc(Cl)c2)CC1, the Potency is reported as “inactive”. In the case of Cc1ccc(S(=O)(=O)N/N=C(\c2ccccc2)C2CC2)cc1, the Potency is reported as “inactive”. With COc1ccc(-n2c(=S)[nH]c3sc4c(c3c2=O)CCc2ccccc2-4)cc1 the Potency was 0.447 µM (active). In the case of C=C(Br)Cn1c(CCCC)nc2ccccc21, the Potency is reported as 15.8 µM (active). For Cc1[nH]c2ccccc2c1C(=O)COC(=O)C(C)C, the Potency was “inactive”. In the case of COc1ccc(C(C)NC(=S)NC2CCCCC2)cc1OC (configuration not stated), the Potency is reported as 11.2 µM (active). In the case of COc1ccc(S(=O)(=O)N2CCC(C(=O)NCc3ccco3)CC2)cc1C, the Potency is reported as “inactive”. In the case of CN(C)c1nc(NN)nc(Nc2ccc(F)cc2)n1, the Potency is reported as 7.94 µM (active). O=C(Nc1ccc(O)cc1)c1ccc(NC(=O)c2ccco2)cc1 was tested, and the Potency was “inactive”. Cc1nc2ccc(NC(=S)N3CCC(C)CC3)cc2nc1C was tested, and the Potency was “inactive”. With Cc1cc(C)n(-c2nc(SCC(=O)N3CCCC3)c3c4c(sc3n2)CCCC4)n1 the Potency was 6.31 µM (active). In the case of COc1cccc(NC(=O)N2CCCC2C(=O)NC2CCCCC2)c1 (configuration not stated), the Potency is reported as “inactive”. COc1ccc(Cn2c(=S)[nH]c3cc(C(=O)NCCCN4CCOCC4)ccc3c2=O)cc1 was tested, and the Potency was “inactive”. COc1ccc2oc(=N)c(C(=O)Nc3ccc(Br)cc3)cc2c1 was tested, and the Potency was “inactive”. In the case of CCC(=O)Nc1ccc(C(=O)Nc2ccc3c(c2)C(=O)N(CC2CCCO2)C3=O)cc1 (configuration not stated), the Potency is reported as “inactive”. For O=C(Cc1ccccc1)N1N=C(c2ccncc2)CC1(O)C(F)(F)F (configuration not stated), the Potency was 7.08 µM (active). With O=C(Cn1cnc2ccccc21)N/N=C/c1ccco1 the Potency was 12.6 µM (active). For CCn1c(CNC(=O)c2cc(OC)c(OC)c(OC)c2)cc2cc(C)ccc21, the Potency was “inactive”. With COc1ccc(CN2CCCC(N3CCc4ccccc4C3)C2)c(O)c1 (configuration not stated) the Potency was “inactive”. For O=C(N[C@@H](Cc1ccccc1)C(=O)OCc1ccccc1)c1nc[nH]c1C(=O)N[C@@H](Cc1ccccc1)C(=O)OCc1ccccc1, the Potency was 10 µM (active). With CCNC(=O)CCc1nc(-c2ccc(C)cc2)no1 the Potency was “inactive”. With COc1ccccc1NC(=O)c1ccc(N2CC3CC(C2)c2cccc(=O)n2C3)c(NC(=O)c2cccnc2)c1 (configuration not stated) the Potency was “inactive”. In the case of CCCn1c(C(C)Nc2nc(-c3ccc(C)cc3)cs2)nc2cc(Cl)c(N3CCCCC3)cc21 (configuration not stated), the Potency is reported as 7.08 µM (active). For CC(=O)c1ccc(S(=O)(=O)N(C)CCCC(=O)N(C)Cc2ccccc2F)cc1, the Potency was “inactive”. In the case of Cc1cccc(OCC(=O)Nc2ccc(C(=O)O)cc2NC(=O)COc2cccc(C)c2)c1, the Potency is reported as “inactive”. O=C(Cn1nc(C(=O)O)c2ccccc2c1=O)Nc1ccc(F)cc1 was tested, and the Potency was “inactive”. With Cc1ccc(C)c(OCCC(=O)OCC(=O)N2CCN(c3ccccc3)CC2)c1 the Potency was “inactive”. In the case of NC(=O)N1CCc2ccccc21, the Potency is reported as “inactive”. COc1ccc(CCN2CC(C(=O)NCCN3CCNC3=O)CCC2=O)cc1 (configuration not stated) was tested, and the Potency was “inactive”. For COC(=O)c1cc(-c2cccs2)nc2ccccc12, the Potency was “inactive”. With O=C(NC(=O)c1ccccc1)NC(=O)c1ccccc1 the Potency was “inactive”. In the case of CC(=O)NCCc1ccc(S(=O)(=O)Nc2ccc(C)c(S(=O)(=O)N3CCOCC3)c2)cc1, the Potency is reported as “inactive”. With CCCCc1cc(=O)oc2c(C)c(OCC(=O)N3CCC(C(N)=O)CC3)ccc12 the Potency was “inactive”. For CC(C)C[C@H](NC(=O)C1CCC(CNC(=O)[C@@H]2CCCN2C(=O)OC(C)(C)C)CC1)C(=O)O (some centres not stated), the Potency was “inactive”. In the case of Cc1coc2c1c(C)cc1oc(=O)c(CC(=O)NCC(=O)N[C@H](C(=O)O)C(C)C)c(C)c12, the Potency is reported as “inactive”. In the case of O=C(Nc1cccc(-c2nc3ccccc3[nH]2)c1)c1ccc(C(=O)Nc2cccc(-c3nc4ccccc4[nH]3)c2)cc1, the Potency is reported as 2 µM (active). For CC1CC(C)CN(CCCNC(=O)c2csc3c2CCCCC3)C1 (configuration not stated), the Potency was “inactive”. Cc1cc(C)nc(N/N=C/c2ccc([N+](=O)[O-])o2)n1 was tested, and the Potency was “inactive”. CC(NC(=O)Nc1ccccc1)C(c1cccs1)N1CCN(c2ccccc2)CC1 (configuration not stated) was tested, and the Potency was “inactive”. COc1cc(/C=N/N2CCN(c3ccccc3)CC2)ccc1OC(C)=O was tested, and the Potency was “inactive”. With O=C(c1ccc(S(=O)(=O)N2CCCC2)cc1)N1CCN(c2ccccc2F)CC1 the Potency was “inactive”.
Further: nearly all actives have a fitted effect of over 60% in size.
Potency means the concentration at half of the fitted maximal effect.
